Inconclusive results are not listed. Where a call stands in place of a potency, no number is given. Activity calls are given as the source filed them. Calls come from the whole dose curve; as a rule, active = well fitted curve in the direction sought with a large enough effect; inconclusive = small, poorly fitted or top-dose-only effect, or another doubt; inactive = no such curve, though single readings can be large; an effect the other way counts as inactive or inconclusive.
Tested on: not listed separately
Experiment: qHTS to identify inhibitors of the type 1 interferon - major histocompatibility complex class I in skeletal muscle: primary screen against the NCATS Pharmaceutical Collection (AID 1347407);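 note: luminescence of HiBiT knocked into endogenous HLA-B as interferon-induced MHC class I level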; note: potency is the fitted concentration of half-maximal effect
Conditions: human skeletal muscle cells, IFN-b-induced MHC-I HiBiT luminescence, 24 h; series mostly up to 45.9 µM
Summary of the method: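 Compounds […] were added to CRISPR-engineered HLA-B-HiBiT C25cl48 human myoblasts with 4.0 ng/ml IFN-beta. After 24 hrs at 37 C, cells were lysed and HiBiT luminescence measured.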

Which Potency does the source give for `CC1=C(C(=O)O)N2C(=O)[C@@H](NC(=O)[C@H](N)c3ccc(O)cc3)[C@H]2SC1` here?
Its Potency is “inactive”.

Which Potency does the source give for `CC(O)(P(=O)(O)O)P(=O)(O)O` here?
The Potency was “inactive”.

With `CCCCOc1ccc(C(=O)CCN2CCCCC2)cc1` as the compound, how does the Potency read?
Its Potency is “inactive”.

Which Potency does the source give for `C/C=C(/C(=C/C)c1ccc(O)cc1)c1ccc(O)cc1` here?
Its Potency is “inactive”.

Which Potency does the source give for `CN(C)C(=S)SC(=S)N(C)C` here?
Its Potency is “inactive”.

Which Potency does the source give for `CCCN1CCCC[C@H]1C(=O)Nc1c(C)cccc1C` here?
The Potency was “inactive”.

For `Cc1c(C(N)=O)cc([N+](=O)[O-])cc1[N+](=O)[O-]`, which Potency is on record?
Its Potency is “inactive”.

For `c1ccc(CNCCNCc2ccccc2)cc1`, which Potency is on record?
The Potency was “inactive”.

Which Potency does the source give for `CCN(CC)CCOC(=O)C(c1ccccc1)C1CCCCC1` (stereo not given) here?
Its Potency is “inactive”.

Which Potency does the source give for `O=C1c2ccccc2C(=O)C1c1ccccc1` here?
The Potency was “inactive”.

Which Potency does the source give for `CCOc1ccc2nc3cc(N)ccc3c(N)c2c1` here?
Its Potency is “inactive”.

Which Potency does the source give for `C=C1C[C@H]2[C@@H]3C=C(C)C4=CC(=O)CC[C@]4(C)[C@H]3CC[C@]2(C)[C@@]1(OC(C)=O)C(C)=O` here?
Its Potency is “inactive”.

With `CCCCc1nc(Cl)c(CO)n1Cc1ccc(-c2ccccc2-c2nn[nH]n2)cc1` as the compound, how does the Potency read?
The Potency was “inactive”.

Which Potency does the source give for `CC(C)=CCC1C(=O)N(c2ccccc2)N(c2ccccc2)C1=O` here?
The Potency was 18.7 µM (active).

Tested on: not listed separately
Experiment: qHTS for inhibitors of adenylyl cyclases using a fission yeast platform: a pilot screen against the NCATS LOPAC library (AID 1347410)
Conditions: S. pombe CHP2027, fbp1-GFP fluorescence, 18 h, yeast expressing mammalian AC9 and human GNAS; series mostly up to 57.5 µM
Summary of the method: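 GFP from fbp1-GFP reporter, read by Acumen laser cytometry, indicates AC inhibition in fission yeast expressing AC9, GNAS and PDE4D2. Cells grown 18 h in the dark at 30C with compounds, final up to 57 uM.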

With `CC(C)C[C@H]1C(=O)N2CCC[C@H]2[C@]2(O)O[C@](NC(=O)[C@@H]3C=C4c5cccc6[nH]c(Br)c(c56)C[C@H]4N(C)C3)(C(C)C)C(=O)N12` as the compound, how does the outcome read?
Its outcome is “inactive”.

With `COc1cc2c(cc1O)CC[C@@H]1[C@@H]2CC[C@]2(C)[C@@H](O)CC[C@@H]12` as the compound, how does the outcome read?
Its outcome is “inactive”.

Which outcome does the source give for `C[C@@H]1C(=O)NC2=Nc3cccc(Cl)c3CN21` here?
The outcome was “inactive”.

With `C[C@]12CC[C@@H]3c4ccc(O)cc4CC[C@H]3[C@@H]1CC[C@@H]2O` as the compound, how does the outcome read?
Its outcome is “inactive”.

For `CNCCC=C1c2ccccc2CCc2ccccc21`, which outcome is on record?
The outcome was “inactive”.

Tested on: not listed separately
Experiment: qHTS to identify inhibitors of the type 1 interferon - major histocompatibility complex class I in skeletal muscle: primary screen against the NCATS Mechanism Interrogation Plate v5.0 (MIPE) Libary (AID 1347411); note: nearly all actives have a fitted effect of over 65% in size
Conditions: iHSKM cells + IFN-b, HiBiT-tagged MHC-I luminescence, 24 h; series mostly up to 45.8 µM
Summary of the method: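 HLA-B HiBit myoblasts, dexamethasone-free medium + 4 ng/ml IFN-b, 24 h compound, 11-pt 1:3 from 46 uM final. Readout: Nano-Glo HiBiT lytic luminescence after 10 min lysis, RT.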

With `CC(=O)OCC(=O)[C@@]12N=C(C)O[C@@H]1C[C@H]1[C@@H]3CCC4=CC(=O)C=C[C@]4(C)[C@H]3[C@@H](O)C[C@@]12C` as the compound, how does the Potency read?
Its Potency is “inactive”.

Which Potency does the source give for `CC(=O)OCC(=O)[C@@]12OC(C)(C)O[C@@H]1C[C@H]1[C@@H]3C[C@H](F)C4=CC(=O)C=C[C@]4(C)[C@@]3(F)[C@@H](O)C[C@@]12C` here?
Its Potency is “inactive”.

For `CC(=O)N(O)CCCCCNC(=O)CCC(=O)N(O)CCCCCNC(=O)CCC(=O)N(O)CCCCCN`, which Potency is on record?
The Potency was “inactive”.

Which Potency does the source give for `COC(=O)[C@@H]1CC2=CC(=O)CC[C@]2(C)[C@@]23O[C@@H]2C[C@@]2(C)[C@@H](CC[C@@]24CCC(=O)O4)[C@H]13` here?
Its Potency is “inactive”.

Which Potency does the source give for `C[C@]12C=CC(=O)C=C1CC[C@@H]1[C@@H]2[C@@H](O)C[C@@]2(C)[C@H]1CC[C@]2(O)C(=O)CO` here?
The Potency was “inactive”.

Biological target: Protein phosphatase 1D (Homo sapiens) (UniProt O15297)
Sequence (O15297 whole entry, looked up): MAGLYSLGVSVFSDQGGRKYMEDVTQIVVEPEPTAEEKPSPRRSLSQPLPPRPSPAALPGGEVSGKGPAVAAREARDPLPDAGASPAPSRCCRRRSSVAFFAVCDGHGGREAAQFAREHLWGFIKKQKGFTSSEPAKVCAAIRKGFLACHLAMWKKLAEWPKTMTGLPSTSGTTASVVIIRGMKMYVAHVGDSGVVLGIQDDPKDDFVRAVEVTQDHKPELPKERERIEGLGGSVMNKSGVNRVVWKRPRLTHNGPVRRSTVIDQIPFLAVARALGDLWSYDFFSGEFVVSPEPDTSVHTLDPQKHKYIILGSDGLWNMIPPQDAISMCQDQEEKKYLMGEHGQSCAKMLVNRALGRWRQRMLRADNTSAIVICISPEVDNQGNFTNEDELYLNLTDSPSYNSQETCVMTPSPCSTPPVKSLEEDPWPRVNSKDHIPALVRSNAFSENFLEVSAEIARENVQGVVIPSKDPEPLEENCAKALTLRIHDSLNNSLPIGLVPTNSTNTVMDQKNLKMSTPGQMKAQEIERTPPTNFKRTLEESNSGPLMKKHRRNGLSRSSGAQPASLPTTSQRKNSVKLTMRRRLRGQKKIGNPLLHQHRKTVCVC
Experiment: RapidFire Mass Spectrometry qHTS Assay for Modulators of WT P53-Induced Phosphatase 1 (WIP1) (AID 1347424);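 note: amount of dephosphorylated VEPPL-S-QETFS peptide product formed by WIP1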
Conditions: WIP1 dephosphorylation of phosphopeptide, RapidFire MS; series mostly up to 63 µM
Summary of the method: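 Mass-spectrometric measurement of dephosphorylated peptide after a 5 min room-temperature reaction of 10 nM WIP1 with 2 uM phosphopeptide, following 1 h compound preincubation in 30 mM MgCl2 buffer.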

For `OCc1ccccc1O`, which Potency is on record?
The Potency was “inactive”.

Which Potency does the source give for `CC(=O)OCC(=O)[C@@]12N=C(C)O[C@@H]1C[C@H]1[C@@H]3CCC4=CC(=O)C=C[C@]4(C)[C@H]3[C@@H](O)C[C@@]12C` here?
Its Potency is “inactive”.

With `CC(=O)OCC(=O)[C@@]1(OC(C)=O)[C@@H](C)C[C@H]2[C@@H]3C[C@H](F)C4=CC(=O)C=C[C@]4(C)[C@@]3(F)[C@@H](O)C[C@@]21C` as the compound, how does the Potency read?
The Potency was “inactive”.

For `COc1cc(-c2ccc(=O)[nH]n2)ccc1OC(F)F`, which Potency is on record?
The Potency was “inactive”.

For `CC(=O)OCC(=O)[C@@]12OC(C)(C)O[C@@H]1C[C@H]1[C@@H]3C[C@H](F)C4=CC(=O)C=C[C@]4(C)[C@@]3(F)[C@@H](O)C[C@@]12C`, which Potency is on record?
The Potency was “inactive”.

With `Nc1ccc(C(=O)Nc2ccccc2N)cc1` as the compound, how does the Potency read?
Its Potency is “inactive”.

With `CC(=O)N(O)CCCCCNC(=O)CCC(=O)N(O)CCCCCNC(=O)CCC(=O)N(O)CCCCCN` as the compound, how does the Potency read?
The Potency was “inactive”.

For `C#C[C@]1(O)CC[C@H]2[C@@H]3CCC4=CC(=O)CC[C@@H]4[C@H]3CC[C@@]21C`, which Potency is on record?
Its Potency is “inactive”.

Which Potency does the source give for `NCCC(O)(P(=O)(O)O)P(=O)(O)O` here?
Its Potency is “inactive”.

With `COC(=O)[C@@H]1CC2=CC(=O)CC[C@]2(C)[C@@]23O[C@@H]2C[C@@]2(C)[C@@H](CC[C@@]24CCC(=O)O4)[C@H]13` as the compound, how does the Potency read?
Its Potency is “inactive”.

With `NC(=NCCCCCCN=C(N)/N=C(\N)Nc1ccc(Cl)cc1)/N=C(\N)Nc1ccc(Cl)cc1` as the compound, how does the Potency read?
Its Potency is “inactive”.

With `CN1C(CCl)Nc2cc(Cl)c(S(N)(=O)=O)cc2S1(=O)=O` (stereo not given) as the compound, how does the Potency read?
The Potency was “inactive”.

With `C/C=C/c1ccc(OC)cc1` as the compound, how does the Potency read?
Its Potency is “inactive”.

With `O=C(O)CCCCC(=O)O` as the compound, how does the Potency read?
Its Potency is “inactive”.

For `C[C@]12C=CC(=O)C=C1CC[C@@H]1[C@@H]2[C@@H](O)C[C@@]2(C)[C@H]1CC[C@]2(O)C(=O)CO`, which Potency is on record?
The Potency was “inactive”.

With `C=C(CC)C(=O)c1ccc(OCC(=O)O)c(Cl)c1Cl` as the compound, how does the Potency read?
The Potency was “inactive”.

For `Cc1c(N(C)CS(=O)(=O)O)c(=O)n(-c2ccccc2)n1C`, which Potency is on record?
The Potency was “inactive”.

Biological target: Protein phosphatase 1D (Homo sapiens) (UniProt O15297)
Experiment: Rhodamine-PBP qHTS Assay for Modulators of WT P53-Induced Phosphatase 1 (WIP1) (AID 1347425)
Conditions: recombinant WIP1, Rhodamine-PBP phosphate fluorescence, real-time; series mostly up to 57.5 µM
Summary of the method: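 WIP1 (5 nM final) was preincubated with compound for 1 hour at room temperature. It then dephosphorylated 10 uM VEPPL-pS-QETFS peptide in Tris-HCl pH 7.5 with 30 mM MgCl2. Released Pi was detected by 10 uM Rh-PBP fluorescence (ex 525/em 598 nm) read at 1-min intervals for 11 min, as delta f1 - f0.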

With `OCc1ccccc1O` as the compound, how does the outcome read?
Its outcome is “inactive”.

For `CC1=C(C(=O)O)N2C(=O)[C@@H](NC(=O)[C@H](N)c3ccc(O)cc3)[C@H]2SC1`, which outcome is on record?
The outcome was “inactive”.

With `CC(=O)OCC(=O)[C@@]12N=C(C)O[C@@H]1C[C@H]1[C@@H]3CCC4=CC(=O)C=C[C@]4(C)[C@H]3[C@@H](O)C[C@@]12C` as the compound, how does the outcome read?
The outcome was “inactive”.

Which outcome does the source give for `CC(O)(P(=O)(O)O)P(=O)(O)O` here?
The outcome was “inactive”.

With `CCCCOc1ccc(C(=O)CCN2CCCCC2)cc1` as the compound, how does the outcome read?
Its outcome is “inactive”.

Which outcome does the source give for `CN(C)C(=S)SC(=S)N(C)C` here?
The outcome was “inactive”.

With `CC(=O)OCC(=O)[C@@]1(OC(C)=O)[C@@H](C)C[C@H]2[C@@H]3C[C@H](F)C4=CC(=O)C=C[C@]4(C)[C@@]3(F)[C@@H](O)C[C@@]21C` as the compound, how does the outcome read?
Its outcome is “inactive”.

Which outcome does the source give for `COc1cc(-c2ccc(=O)[nH]n2)ccc1OC(F)F` here?
Its outcome is “inactive”.

For `CC(=O)OCC(=O)[C@@]12OC(C)(C)O[C@@H]1C[C@H]1[C@@H]3C[C@H](F)C4=CC(=O)C=C[C@]4(C)[C@@]3(F)[C@@H](O)C[C@@]12C`, which outcome is on record?
Its outcome is “inactive”.

Which outcome does the source give for `CCCN1CCCC[C@H]1C(=O)Nc1c(C)cccc1C` here?
Its outcome is “inactive”.

For `Nc1ccc(C(=O)Nc2ccccc2N)cc1`, which outcome is on record?
The outcome was “inactive”.

With `CC(=O)N(O)CCCCCNC(=O)CCC(=O)N(O)CCCCCNC(=O)CCC(=O)N(O)CCCCCN` as the compound, how does the outcome read?
Its outcome is “inactive”.

For `C#C[C@]1(O)CC[C@H]2[C@@H]3CCC4=CC(=O)CC[C@@H]4[C@H]3CC[C@@]21C`, which outcome is on record?
The outcome was “inactive”.

For `Cc1c(C(N)=O)cc([N+](=O)[O-])cc1[N+](=O)[O-]`, which outcome is on record?
The outcome was “inactive”.

For `NCCC(O)(P(=O)(O)O)P(=O)(O)O`, which outcome is on record?
The outcome was “inactive”.

Which outcome does the source give for `c1ccc(CNCCNCc2ccccc2)cc1` here?
Its outcome is “inactive”.

With `COC(=O)[C@@H]1CC2=CC(=O)CC[C@]2(C)[C@@]23O[C@@H]2C[C@@]2(C)[C@@H](CC[C@@]24CCC(=O)O4)[C@H]13` as the compound, how does the outcome read?
Its outcome is “inactive”.

Which outcome does the source give for `NC(=NCCCCCCN=C(N)/N=C(\N)Nc1ccc(Cl)cc1)/N=C(\N)Nc1ccc(Cl)cc1` here?
The outcome was “inactive”.

For `CCN(CC)CCOC(=O)C(c1ccccc1)C1CCCCC1` (stereo not given), which outcome is on record?
Its outcome is “inactive”.

For `CN1C(CCl)Nc2cc(Cl)c(S(N)(=O)=O)cc2S1(=O)=O` (stereo not given), which outcome is on record?
Its outcome is “inactive”.

For `C/C=C/c1ccc(OC)cc1`, which outcome is on record?
The outcome was “inactive”.

Which outcome does the source give for `O=C(O)CCCCC(=O)O` here?
Its outcome is “inactive”.

With `O=C1c2ccccc2C(=O)C1c1ccccc1` as the compound, how does the outcome read?
Its outcome is “inactive”.

With `CCOc1ccc2nc3cc(N)ccc3c(N)c2c1` as the compound, how does the outcome read?
The outcome was “inactive”.

For `C=C1C[C@H]2[C@@H]3C=C(C)C4=CC(=O)CC[C@]4(C)[C@H]3CC[C@]2(C)[C@@]1(OC(C)=O)C(C)=O`, which outcome is on record?
Its outcome is “inactive”.

With `C[C@]12C=CC(=O)C=C1CC[C@@H]1[C@@H]2[C@@H](O)C[C@@]2(C)[C@H]1CC[C@]2(O)C(=O)CO` as the compound, how does the outcome read?
Its outcome is “inactive”.

For `CCCCc1nc(Cl)c(CO)n1Cc1ccc(-c2ccccc2-c2nn[nH]n2)cc1`, which outcome is on record?
The outcome was “inactive”.

With `C=C(CC)C(=O)c1ccc(OCC(=O)O)c(Cl)c1Cl` as the compound, how does the outcome read?
Its outcome is “inactive”.

With `Cc1c(N(C)CS(=O)(=O)O)c(=O)n(-c2ccccc2)n1C` as the compound, how does the outcome read?
The outcome was “inactive”.

Reference: PubChem BioAssay (NCATS)
